# Laboratory results as given in PubChem BioAssay AID1851 (National Center for Advancing Translational Sciences (NCATS), 2009).
# About 5,100 (32%) of roughly 16,000 compounds were called active. About 25% were inconclusive and are not listed. The list shows a part of the results. Values without a mark were called inactive. The call rests on the fitted dose curve; in most records, active means well fitted curve in the direction sought with a large enough effect; inconclusive means small, poorly fitted or top-dose-only effect, or effect the other way; inactive means no such curve, though single readings can be large or run the other way.
# Molecular target: Cytochrome P450 3A4 (Homo sapiens) (UniProt P08684)
# Sequence (P08684 whole entry, looked up): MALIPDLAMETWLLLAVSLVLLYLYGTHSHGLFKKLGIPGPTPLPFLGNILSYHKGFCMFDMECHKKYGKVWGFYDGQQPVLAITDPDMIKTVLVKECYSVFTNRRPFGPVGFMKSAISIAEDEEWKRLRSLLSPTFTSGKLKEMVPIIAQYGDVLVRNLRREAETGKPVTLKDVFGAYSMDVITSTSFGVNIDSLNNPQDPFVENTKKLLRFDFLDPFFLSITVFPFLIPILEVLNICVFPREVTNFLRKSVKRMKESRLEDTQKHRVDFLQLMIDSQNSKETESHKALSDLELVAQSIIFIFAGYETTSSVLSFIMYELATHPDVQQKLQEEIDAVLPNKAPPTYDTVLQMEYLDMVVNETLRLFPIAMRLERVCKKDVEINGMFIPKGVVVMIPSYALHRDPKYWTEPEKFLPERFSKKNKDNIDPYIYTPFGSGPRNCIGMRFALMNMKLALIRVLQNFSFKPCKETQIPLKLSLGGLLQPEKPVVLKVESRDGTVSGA
# Test: Cytochrome panel assay with activity outcomes
# Conditions: recombinant CYP, pro-luciferin dealkylation, luminescence, p450-cyp3a4; series mostly up to 57.1 µM; activity, negative = inhibition: at the top concentration
# On the % scale 0 is the no-effect control and ±100 the full control effect.
Compound,"activity, negative = inhibition",AC50
Cn1cccc1C(=O)N1CCC2(CC1)CCN(c1ccncc1)CC2,-27.5%,–
CCCCCCN(CCCCCC)C(=O)Cc1c(-c2ccc(F)cc2)[nH]c2ccccc12,–,2510 nM (active)
Cc1cccc(Cn2cnc3c(NS(C)(=O)=O)c(C)c(C)cc32)c1,–,2000 nM (active)
COc1ccc(-c2nc3cnc(N4CCOCC4)nc3n(CCC#N)c2=O)cc1,5.32%,–
CCN(CC)C(=O)Cn1cnc([N+](=O)[O-])n1,–,inactive
COc1ccccc1C1/C(=C(/O)c2ccccc2)C(=O)C(=O)N1CCO (configuration not stated),-5.34%,–
CC(C)CO/N=C1/[C@H]2O[C@@H]2[C@@H](O)[C@H]2[C@H]1CCn1c(=O)n(-c3ccccc3)c(=O)n12,-14% [at 11.4 µM],–
COCC(=O)N1CCC2(CCCN(C(=O)Nc3cccc(C#N)c3)C2)CC1,-14.3%,–
O=C(O)CCNc1ncnc2nc[nH]c12,-0.12% [at 11.4 µM],–
COc1cccc(-c2nc(NCCN3CCOCC3)c3ccccc3n2)c1,–,12600 nM (active)
COc1ccc2c(c1)C(=NN)c1cc(OC)ccc1-2,–,20000 nM (active)
CS(=O)(=O)Nc1cccc(-c2nc(NCCN3CCOCC3)c3ccccc3n2)c1,–,15800 nM (active)
COc1ccc2nc(N)sc2c1,-20.7%,–
CS(=O)(=O)Nc1cccc(-c2nc(N3CCOCC3)c3ccccc3n2)c1,–,1580 nM (active)
Cc1cccc(CNc2ncncc2-c2cccnc2)c1,–,631 nM (active)
OC[C@@H]1O[C@@H](n2cnc3c(NC4CCCC4)ncnc32)[C@@H](O)[C@H]1O,-8.48%,–
O=C(O)/C=C\c1c2ccc(=O)c(O)c-2oc2c(O)c(O)ccc12,-22.7% [at 11.4 µM],–
Nc1nc2c(c(=O)[nH]1)N[C@H](CCNc1ccc(C(=O)O)cc1)CN2,-0.744% [at 11.4 µM],–
C/C=C\C1=C(CO)C(=O)C2O[C@]2(CC=C(C)C)C1=O (some centres not stated),-13.4% [at 11.4 µM],–
CN(C)c1ncc2ncc(=O)n(C)c2n1,-19.6%,–
CC(=O)Nc1nnc(SCc2ccc(F)cc2)s1,-13.1%,–
COc1ccc(-c2nc3cnc(Nc4ccccc4)nc3n(CCC#N)c2=O)cc1,-23.2%,–

Compound,"activity, negative = inhibition",AC50
CCOC(=O)N1CCN(C(=O)CCn2nc(-c3ccccc3)ccc2=O)CC1,11.8%,–
Cc1ccc(OC(=O)c2cccc(C(=O)Oc3ccc(C)cc3)n2)cc1,6.37% [at 11.4 µM],–
CN(C)c1ncc2ncc(=O)n(CCC#N)c2n1,-17.1%,–
Cc1ccc(NS(=O)(=O)c2ccc(OCC(=O)Nc3cccc([N+](=O)[O-])c3)c(C)c2)cc1,–,2000 nM (active)
COc1cccc(-c2cncnc2NCc2cccc(C)c2)c1,–,398 nM (active)
CC1Cc2ccccc2N1C(=O)CSCC(=O)O (configuration not stated),-12.7%,–
COc1ccccc1-c1cncnc1NCc1cccnc1,–,501 nM (active)
Cc1cc(C)cc(N2C(=O)CC(Sc3nnnn3-c3ccccc3)C2=O)c1 (configuration not stated),–,2000 nM (active)
O=C(NCc1ccccc1)c1cccc(COc2cccc(Cl)c2)c1,-29.3% [at 11.4 µM],–
COC(=O)c1cc(NS(=O)(=O)c2ccc(N3CCCCCC3)c([N+](=O)[O-])c2)cc(C(=O)OC)c1,–,6310 nM (active)
CN(C)CCOC(=O)c1ccc(N)cc1,-4.56% [at 11.4 µM],–
c1ccc(CNc2ncncc2-c2cccnc2)cc1,–,1260 nM (active)
CC(=O)N1CCC2(CC1)CN(c1ccccc1)C2,-17.8%,–
COc1ccc(O[C@H]2C=C[C@@H](c3ccccc3)O[C@H]2CO/N=C2/c3cc(OC)ccc3O[C@@H](c3cccc(OC)c3)[C@H]2O)cc1,–,3160 nM (active)
CCN(CC)S(=O)(=O)c1cc(C(=O)OC)ccc1Cl,9.82%,–
COc1ccccc1-c1cncnc1NCc1cccc(C)c1,–,100 nM (active)
COc1ccc(C(=O)/C=C2/c3ccccc3CC(C)(C)N2C)cc1,–,7080 nM (active)
COC(=O)/C=C\CCc1coc(/C=C\CNC(=O)OC)n1,-19.3% [at 11.4 µM],–
OC[C@@H](O)CN1CCN(c2ccccc2)CC1,-9.47% [at 25.6 µM],–
COc1cccc(-c2cncnc2NCc2cnc(C)cn2)c1,–,1580 nM (active)
CCC(C(=O)NC(C)(C)C)N(C(=O)Cn1nnc(-c2cccs2)n1)c1cnc2ccccc2c1 (configuration not stated),–,2000 nM (active)
O=C(CN(C(=O)CSc1nc2ccccc2o1)c1cccc(F)c1)NC1CCCCC1,–,12600 nM (active)

Compound,"activity, negative = inhibition",AC50
COc1ccccc1-c1cncnc1NCc1ccccc1,–,251 nM (active)
Cc1nn(Cc2ccc([N+](=O)[O-])cc2)c(=O)n1-c1cccc(F)c1,4.03%,–
O=C1[C@H]2[C@H]3[C@H](O)[C@H](O)C/C(=N/OC[C@@H](O)COCc4ccco4)[C@H]3CC[C@@H]2C(=O)N1C[C@@H]1CCCO1,-13.4% [at 11.4 µM],–
CN(C)c1ncc2nc(-c3ccccc3)c(=O)n(C3CC3)c2n1,–,inactive
O=C1CCCCC(=O)c2ccccc2N1,-7.97%,–
COc1cccc(-c2cncnc2NCc2cccnc2)c1,–,1260 nM (active)
CCc1ccc2c(c1)cc(CN(C(=S)Nc1cccc(C)c1)C1CC1)c1nnnn12,–,2240 nM (active)
COCc1nnc(NC(=O)CSc2ccc(C)cc2)s1,-22.6% [at 11.4 µM],–
CC(C)=CCC/C(C)=C/CO/N=C1/C[C@@H](O)[C@@H](O)[C@@H]2[C@@H]3C(=O)N(C4CCCCC4)C(=O)[C@H]3CC[C@@H]12,-27% [at 11.4 µM],–
CC(C)=CCC/C(C)=C/CO/N=C1/C[C@@H](O)[C@@H](O)[C@@H]2[C@@H]3C(=O)N(C[C@@H]4CCCO4)C(=O)[C@H]3CC[C@@H]12,-23% [at 11.4 µM],–
COc1nnc(OC)c2ccccc12,3.31%,–
COC(=O)c1ccc(OCC2c3cc(OC)c(OC)cc3CCN2C(=O)C2CC2)cc1 (configuration not stated),–,17800 nM (active)
COC(=O)c1cc(NS(=O)(=O)c2ccc(N3CCCCC3)c([N+](=O)[O-])c2)cc(C(=O)OC)c1,–,2000 nM (active)
CCCCCCN(CCCCCC)C(=O)Cc1c(-c2ccc(Cl)cc2)[nH]c2ccc(Cl)cc12,–,12600 nM (active)
CO/N=C(\C(=O)N[C@@H]1C(=O)N2C(C(=O)[O-])=C(C[N+]3(C)CCCC3)CS[C@@H]12)c1csc(N)n1,24.4% [at 25.6 µM],–
CCCCN1C2=NCCCN2c2ccccc21,7.3% [at 11.4 µM],–
Cc1cccc(C(=O)NN(C)c2nc(-c3ccccc3)nnc2C(F)(F)F)c1,-22.4%,–
N#Cc1cccc(-c2nc(NCCN3CCOCC3)c3ccccc3n2)c1,–,12600 nM (active)
COc1cccc([C@H]2Oc3ccc(OC)cc3/C(=N\O[C@@H]3O[C@H](COC(C)=O)[C@H](OC(C)=O)[C@H](OC(C)=O)[C@H]3OC(C)=O)[C@@H]2O)c1,–,3160 nM (active)
O=C(Nc1ccccc1)N1CCCC2(CCN(C(=O)c3csnn3)CC2)C1,–,15800 nM (active)
Cc1cc(C)nc(NS(=O)(=O)c2ccc(N)cc2)n1,-9.98% [at 25.6 µM],–
CCCCN1C(=O)CCC(C(=O)O)C1c1ccccc1 (configuration not stated),7.8%,–

Compound,"activity, negative = inhibition",AC50
COc1ccccc1NC(=O)Cn1nnc(-c2ccccc2NC(=O)c2cc3ccccc3oc2=O)n1,–,3550 nM (active)
O[C@H](CN1CCN(c2cccc(Cl)c2)CC1)C(c1ccccc1)c1ccccc1,-19.9%,–
CC(NC(=O)CCSc1nc(-c2ccco2)cc(C(F)(F)F)n1)c1ccccc1 (configuration not stated),–,20000 nM (active)
CC(C)(C)c1cc(Br)c(O)c(CN(Cc2cc(C(C)(C)C)cc(Br)c2O)C2CCCCC2)c1,-3.9% [at 11.4 µM],–
COc1cccc(-c2cncnc2NCc2ccccc2)c1,–,316 nM (active)
CC(NC(=O)CCSc1nc(-c2ccc3c(c2)OCO3)cc(C(F)(F)F)n1)c1ccccc1 (configuration not stated),–,39.8 nM (active)
CC(=O)Nc1ccc(NCN2C(=O)C3C4CCC(C4)C3C2=O)cc1 (configuration not stated),-16.7%,–
COc1ccc(NC(=O)N2CCCC3(CCN(C(=O)c4csnn4)CC3)C2)cc1,–,15800 nM (active)
COc1ccc(C2/C(=C(/O)c3ccccc3)C(=O)C(=O)N2CC(C)O)c(OC)c1 (configuration not stated),-11.4%,–
CCCNC(=O)OC[C@@H]1O[C@H](CCO/N=C2\c3cc(OC)ccc3O[C@H](c3cccc(OC)c3)[C@H]2O)C=C[C@@H]1Oc1ccc(OC)cc1,–,5010 nM (active)
CC(CC(=O)O)(CC(=O)O)c1ccccc1,0.682% [at 11.4 µM],–
COC(=O)c1nn(-c2ccccc2)c(=O)cc1Oc1ccccc1,-20.9% [at 11.4 µM],–
c1cncc(-c2nc(NCCN3CCOCC3)c3ccccc3n2)c1,–,7940 nM (active)
Cc1cnc(CNc2ncncc2-c2cccc(C#N)c2)cn1,–,2000 nM (active)
CCOC(=O)N1CCN(C(=O)c2ccc(Cl)c(S(=O)(=O)N3CCOCC3)c2)CC1,-3.04% [at 2.29 µM],–
NC(=O)/C(=N\OC(=O)c1ccco1)c1nc(-c2ccc(Br)cc2)cs1,-10.3%,–
COc1cccc(-c2cncnc2NCc2cccs2)c1,–,1580 nM (active)
c1cncc(CNc2ncncc2-c2cccnc2)c1,–,2000 nM (active)
CC1CCN(c2ccc(S(=O)(=O)Nc3cc(C(=O)O)cc(C(=O)O)c3)cc2[N+](=O)[O-])CC1,–,5620 nM (active)
Cc1ccc(-n2nnnc2Sc2nc([N+](=O)[O-])nn2C)cc1C,–,15800 nM (active)
CCCNC1CCS(=O)(=O)C1 (configuration not stated),-7.29%,–
